Out of some 13,000 compounds screened, about 3,200 (25%) showed an effect of 50% or more. The list shows a part of the results.
What follows are compounds tested on P. falciparum stage V gametocytes. Settings: 48 h, 5 µM; inhibitor.
Design: BacTiter-Glo ATP luminescence viability of purified stage V gametocytes in 384-well plates, per cent inhibition versus DMSO

SMILES | % Inhibition
COc1cccc2cc(C(=O)N[C@@H](CC(C)C)C(=O)N[C@H](/C=N/NC(=O)N3CCN(C)CC3)CCc3ccccc3)oc12 [TCMDC-136052] | 37.67%
N=C(N)c1ccc2[nH]c(-c3cc4cc(C(=N)N)ccc4o3)cc2c1 [TCMDC-137436] | -17.43%
CC(C)(C)CNCC(C)(C)c1nc(-c2ccc(Cl)c(O)c2)c(-c2ccncc2)[nH]1 [TCMDC-140549] | -40.13%
O=C(Nc1ccccc1F)NC1CCN(c2ccnc(Nc3ccc(F)cc3)n2)C1 (stereo not shown) [TCMDC-133603] | -76.2%
O=C(Nc1ccc(OC2CCN(Cc3ccc(F)cc3)C2)c(Cl)c1)c1cccs1 (stereo not shown) [TCMDC-133757] | 50.68%
Cn1ccnc1S(=O)(=O)CCNCc1ccc(-c2ccc3ncnc(Nc4ccc(OCc5cccc(F)c5)c(Cl)c4)c3c2)o1 [TCMDC-138564] | 21.76%
CN(C)CCNc1ncnc2c1[nH]c1ccc(Cl)cc12 [TCMDC-124582] | 1.888%
Fc1ccc(Nc2ccnc3cc(-c4cccc(CN5CCCCC5)c4)ccc23)c(Cl)c1 [TCMDC-138418] | 24.75%
Cc1cc(-c2ccc3c(c2)CC[C@@H](N[C@@H](C)c2ccccc2)C3)cnc1N [TCMDC-138130] | 26.54%
Cc1noc(C)c1-c1ccc(C(=C2CCCCCCC2)c2ccc(O)cc2)cc1 [TCMDC-135872] | -5.918%
Fc1ccc(C(OCC2CCCN(Cc3cccc4cccnc34)C2)c2ccc(F)cc2)cc1 (stereo not shown) [TCMDC-136044] | -14.61%
Fc1ccc2[nH]c(-c3ccc(-c4ccc(CN5CCC(CCN6CCCCC6)CC5)cc4)cc3)nc2c1 [TCMDC-133924] | 105.4%
CCc1cc(CNC2CCN(CCc3c(F)cnc4ccc(OC)nc34)CC2)cc2c1OCCO2 [TCMDC-136290] | 31.48%
CC(C)(C)Oc1ccc(CC2NC3(C(=O)N(Cc4ccc(C(C)(C)C)cc4)c4ccccc43)C3C(=O)N(c4ccc(Br)cc4)C(=O)C23)cc1 (stereo not shown) [TCMDC-139774] | 1.203%
COc1c(C)[nH]c(C)c(-c2ccc(Oc3cccc(C(F)(F)F)c3)cc2)c1=O [TCMDC-135253] | 67.89%
CC[C@H]1CN2CC[C@@H]1C[C@H]2[C@H](O)c1cc(-c2ccccc2)nc2ccc(O)cc12 [TCMDC-141380] | 89.63%
Cc1ccc(CNC(=O)[C@H](CC(C)C)Nc2cc(C)nc(NCC3CCCCC3)n2)cc1 [TCMDC-134918] | -23.99%
O=C(NCc1ccc(F)cc1)Nc1cccc(-c2ccc(-c3nc4ccc(F)cc4[nH]3)cc2)c1 [TCMDC-133301] | -42.08%
Cc1cc(N2CCCC2)nc(Nc2ccc(NC(=O)c3ccc(Br)o3)cc2)n1 [TCMDC-124708] | -0.4475%
CCNc1cc(C)nc(Nc2ccc(NC(=O)c3ccccc3Cl)cc2)n1 [TCMDC-124986] | -9.535%
CC(CN(C)C)C(=O)Nc1ccc(-c2cccc(-c3nc4ccc(C(F)(F)F)cc4[nH]3)c2)cc1 (stereo not shown) [TCMDC-137109] | -30.4%
N#Cc1ccc(NC(=O)c2ccc(C(=O)NCCCCN3CCC(c4ccc5c(c4OCCOC4CCCCO4)CCCC5)CC3)cc2)cc1 (stereo not shown) [TCMDC-138789] | 80.58%

SMILES | % Inhibition
NC[C@H](CC1CCCCC1)NC(=O)c1ccc(-c2ccnc3[nH]ccc23)s1 [TCMDC-134150] | 38.45%
O=C(c1ccc(-c2cccc(-c3nc4cc(F)ccc4[nH]3)c2)cc1)N1CCCCC1CN1CCC(O)C1 (stereo not drawn) [TCMDC-132344] | 80.27%
COc1ccc(C(=O)Nc2ccc(-c3ccc([N+](=O)[O-])cc3)cc2)cc1CCCN(C)C [TCMDC-132090] | 0.6115%
Cc1[nH]c(C)c(-c2ccc(-c3ccccc3Cl)nc2)c(=O)c1Br [TCMDC-136157] | 75.71%
Cc1cccc(-n2nc(C)c3c2NC(=O)CC3C(=O)c2ccc(Cl)s2)c1 (stereo not shown) [TCMDC-124735] | 9.48%
O=C(O)c1ccc2nc(-c3ccc(-c4ccccc4)cc3)n(C3CCN(Cc4ccc(-c5ncc[nH]5)cc4)CC3)c2c1 [TCMDC-134669] | 12.72%
O=C(c1cccc(Br)c1)N1CCN(c2ccc([N+](=O)[O-])c(NC3CC3)c2)CC1 [TCMDC-123536] | 60.19%
Cc1nnc(-c2cccc(Nc3ccnc4cc(-c5nccs5)ccc34)c2)o1 [TCMDC-138335] | 93.46%
Cc1ccc2nc(Cl)c3cc(C(=O)NCCCN4CCCC4)sc3c2c1 [TCMDC-125000] | 29.06%
COc1ccccc1C1CCN(C2CCC(NC(=O)/C=C/c3cccc(C(F)(F)F)c3)CC2)CC1 (stereo not drawn) [TCMDC-133555] | -60.89%
N=c1n(CCN2CCCCC2)c2ccccc2n1CC(=O)c1cccc([N+](=O)[O-])c1 [TCMDC-123516] | -26.88%
Cc1[nH]c2ccc(NS(C)(=O)=O)cc2c1C1CCN(CC2CCN(C(=O)/C=C/c3ccc(Cl)c(Cl)c3)CC2)CC1 [TCMDC-140125] | -39.53%
CS(=O)(=O)c1ccc(-c2cncc(Nc3cccc([N+](=O)[O-])c3)c2)cc1 [TCMDC-136669] | 44.65%
CC(C)Oc1ccc(C=CC(=O)Nc2noc3ccccc23)cc1 [TCMDC-125292] | 41.66%
CN1CCN(CCCN(Cc2ccc(-c3cccc(CNCc4ccc5c(c4)OCO5)c3)cc2)C(=O)NC2CCCCC2)CC1 [TCMDC-140642] | 56.14%
CN(C)c1ccc2c(c1)Sc1cc(N(C)C)ccc1N2C(=O)c1cccc(C(=O)O)c1 [TCMDC-124169] | 30.57%
O=C(c1ccccc1N=Nc1c(-c2ccccc2)[nH]n(-c2ccccc2)c1=O)N1CCOCC1 [TCMDC-125746] | -15.29%
COc1ccc2nccc([C@@H](O)CN3CCC(NCc4ccc5c(c4)oc(=S)n5C)CC3)c2c1 [TCMDC-141186] | 1.23%
C=C(C)CSc1nc2c(c(=O)n1CCc1ccccc1)C1(CCCC1)Cc1ccccc1-2 [TCMDC-123892] | 66.35%
Cc1noc(C)c1-c1cccc(CNCc2cccc(-c3ccc(-c4nc5cccc(C)c5[nH]4)cc3)c2)c1.O=C(O)C(F)(F)F [TCMDC-133056] | -10.48%
COc1cc(NC(=O)c2sc(-c3ccc(Cl)cc3)cc2NC(=O)CN2CCCC2)ccc1OCCN1CCCC1 [TCMDC-135381] | -9.57%
Cc1c(O)cccc1Nc1ccnc2ccc(C(F)(F)F)cc12 [TCMDC-138246] | -8.539%

SMILES | % Inhibition
CCn1c(-c2nonc2N)nc2c(-c3cccc(NC(=O)Nc4cccc(C#N)c4)c3)ncc(OCCCN)c21 [TCMDC-136195] | 98.06%
CCCCOP(=O)(COc1ccc(CCN(CC(O)COc2cccc3[nH]c4ccccc4c23)CC(O)COc2cccc3[nH]c4ccccc4c23)cc1)C1CCCCC1 (stereo not shown) [TCMDC-139016] | 44.85%
COc1ccc(C(=O)N[C@@H](CC(C)C)C(=O)N[C@H](/C=N/NC(=O)c2ccccc2)CCc2ccccc2)cc1OCCN1CCOCC1 [TCMDC-135529] | -24.16%
Cn1cnc(CCNC(=O)c2ccc(-c3ccc(-c4nc5cc(C(F)(F)F)ccc5[nH]4)s3)cc2)c1 [TCMDC-132500] | -12.71%
CCOC(=O)c1cc(C(=O)NCCCCN2CCC(c3ccc4c(c3OC)CCCC4)CC2)ccc1-c1ccc(C(F)(F)F)cc1 [TCMDC-138739] | 73.05%
Cc1cccc2[nH]c(-c3cccc(-c4ccc(NC(=O)CC5NC(=O)c6ccccc65)cc4)c3)nc12 (stereo not shown) [TCMDC-137094] | -30.82%
O=c1cc(NCCCNCc2cccc3c2OC(F)(F)O3)[nH]c2ccccc12 [TCMDC-139425] | -37.26%
CN1CCc2cc(NS(=O)(=O)c3ccc(-c4ccc(Cl)cc4)cc3)c(OCCCN3CCCCC3)cc2CC1 [TCMDC-141754] | 108.9%
COc1cccc(-c2cc3c(NCc4ccncc4)nccc3s2)c1 [TCMDC-135200] | -6.172%
Fc1ccc2nc(-c3ccc(-c4ccc(CNCCc5cccnc5)cc4)s3)[nH]c2c1 [TCMDC-132875] | -31.32%
CCOc1ccccc1N1CCN(CCCNC(=O)/C(=C/C=C/c2cc3cc(Cl)c(Cl)cc3[nH]2)OC)CC1 [TCMDC-139176] | 6.847%
O=C(NC1CCC(N2CCC3(CC2)C(=O)NCN3c2ccccc2)CC1)c1cc2ccccc2[nH]1 (stereo not shown) [TCMDC-132886] | 76.36%
Cc1ccc(-n2ncc(C(=O)Nc3cc(Cl)cc(Cl)c3)c2C2CCNCC2)cc1C [TCMDC-124409] | 57.45%
CCN1CCC(N(Cc2ccc(-c3ccc(C(F)(F)F)cc3)cc2)C(=O)Cn2c(CCc3cccc(F)c3F)cc(=O)c3ccccc32)CC1 [TCMDC-141119] | 110.1%
N#Cc1cccc(-c2nc(NCc3cccc(C(F)(F)F)c3)nn2-c2cccc(C(F)(F)F)c2)c1 [TCMDC-133548] | -85.5%
O=C(NC1CCCCC1)N(Cc1ccc(-c2ccc(CNC3CCCC3)cc2)cc1)C1CCN(Cc2ccccc2)CC1 [TCMDC-140639] | 105.2%
O=C(NCc1cccc(C(F)(F)F)c1)c1ccc(-c2nc3cc(F)c(F)cc3[nH]2)cc1 [TCMDC-140461] | 13.57%
OC(CNCc1ccccc1Oc1ccccc1)c1cccc(C(F)(F)F)c1 (stereo not shown) [TCMDC-140397] | 30.17%
CC(C)C[C@H](NC(=O)c1ccc(OCCN2CCOCC2)cc1)C(=O)N[C@H](/C=N/NC(=O)c1ccccc1)CCc1ccccc1 [TCMDC-135817] | 2.96%
CC(C)CCN1CCCN(Cc2ccc(C(=O)Nc3ccc(C(C)(C)C)cc3)cc2)CC1 [TCMDC-136444] | 35.23%

From paper PMC4552634, “A New Set of Chemical Starting Points with Plasmodium falciparum Transmission-Blocking Potential for Antimalarial Drug Discovery” (PLoS ONE, 2015)
